Assay [1] can be described thus: Human pregnane X receptor (PXR) small molecule agonists, qHTS cell viability counter screen (AID 1346977). Note: nearly all actives have a fitted effect of over 50% in size. A digest of the protocol:
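Tox21 qHTS format; PXR-Luc HepG2, 2,000/well, charcoal-stripped FBS 5%. Cpd exposure 24hr. Read: CellTiter-Fluor fluorescence, multiplexed with luciferase.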

Assay [2] can be described thus: Caspase-3/7 induction in HepG2 cells by small molecules, qHTS assay (AID 1346978). Note: nearly all actives have a fitted effect of over 15% in size. Note: potency is the fitted concentration of half-maximal effect. Put shortly: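 Wild-type HepG2 cells (2,000/well) were settled 5 h at 37 C, 5% CO2, then exposed to compounds in DMSO for 17 h. Caspase-3/7 activity was read by luminescence 30 min after adding Caspase-Glo 3/7 reagent at room temperature.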
(In general: qHTS replaces the single test concentration by a dilution series.)

Assay [3] is described as follows: Caspase-3/7 induction in CHO-K1 cells by small molecules, qHTS cell viability counter screen (AID 1346979). Note: nearly all actives have a fitted effect of over 35% in size. Put shortly:
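CellTiter-Fluor viability check, qHTS format: wild-type CHO-K1, 16hr compound treatment, 1hr reagent incubation, fluorescence read.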

Assay [4] in a line: Caspase-3/7 induction in CHO-K1 cells by small molecules, qHTS assay (AID 1346980). Note: nearly all actives have a fitted effect of over 15% in size. A digest of the protocol: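 Wild-type cells were seeded at 1,500 per well and settled 5 hr at 37 C, 5% CO2, then exposed to DMSO-dissolved compounds for 17 hr. Caspase-Glo 3/7 reagent was added, and luminescence was read after 30min at room temperature.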
A short description of assay [5]: Caspase-3/7 induction in HepG2 cells by small molecules, qHTS cell viability counter screen (AID 1346981). Note: series mostly up to about 92 µM; nearly all actives have a fitted effect of over 30% in size. Put shortly:
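The parent HepG2 line is plated at 2,000 cells per well and rested 5 hr before compound pinning from DMSO stocks. Following a 16-hr treatment at 37 C, a fluorogenic live-cell substrate (CellTiter-Fluor) reports viability after 1 hr.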

In assay [6] the target is Nuclear receptor subfamily 1 group I member 2 (Homo sapiens) (UniProt O75469). In words: Human pregnane X receptor (PXR) small molecule agonists, qHTS assay (AID 1346982). Note: nearly all actives have a fitted effect of over 35% in size. Note: potency is the fitted concentration of half-maximal effect. Put shortly:
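After plating in 5% charcoal-stripped FBS and a 5 hr rest, PXR-Luc HepG2 cells received compounds in DMSO. Following 24 hr at 37 C, ONE-Glo was added and light output read.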

Assay [7] concerns the target Cytochrome P450 2D6 (Homo sapiens) (UniProt P10635). Briefly: Cytochrome P450 Family 2 Subfamily D Member 6 (CYP2D6) small molecule antagonists: luciferase reporter qHTS assay (AID 1671196). Note: nearly all actives have a fitted effect of over 50% in size. Note: potency is the fitted concentration of half-maximal effect. Put shortly: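 Quantitative HTS of Tox21 chemicals against CYP2D6 using a luminescent proluciferin substrate. After NADPH addition, 1 h room-temperature reaction; luminescence recorded 20 min post detection reagent.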
(A reporter such as luciferase makes a cellular process visible.)

Assay [8] deals with Cytochrome P450 2C19 (Homo sapiens) (UniProt P33261). In words: Cytochrome P450 Family 2 Subfamily C Member 19 (CYP2C19) small molecule antagonists: luciferase reporter qHTS assay (AID 1671197). Note: nearly all actives have a fitted effect of over 65% in size. Note: potency is the fitted concentration of half-maximal effect. Put shortly:
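Inhibition of CYP2C19 was scored from loss of luminescence in a P450-Glo proluciferin substrate assay, NADPH-started and run 1 h at 37C, with ketoconazole as positive control.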

Assay [9] addresses Voltage-gated inwardly rectifying potassium channel KCNH2 (Homo sapiens) (UniProt Q12809). Briefly: Human Ether-a-go-go-Related Gene (hERG) channel small molecule antagonists: fluorescence cell-based qHTS assay (AID 1671200). Note: nearly all actives have a fitted effect of over 50% in size. Note: potency is the fitted concentration of half-maximal effect. A digest of the protocol: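 Kinetic two-minute fluorescence traces, sampled at 1 s, were collected following thallium stimulus of U2OS cells (1000 per well) that had been cultured overnight at 37 C and loaded with FluxOR II.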
For orientation: Block of hERG is tested as a sign of cardiac risk.

For assay [10], the target named is Cytochrome P450 3A4 (Homo sapiens) (UniProt P08684). Briefly: Cytochrome P450 Family 3 Subfamily A Member 4 (CYP3A4) small molecule antagonists: luciferase reporter qHTS assay (AID 1671201). Note: nearly all actives have a fitted effect of over 50% in size. Note: potency is the fitted concentration of half-maximal effect. Put shortly:
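Proluciferin-to-luciferin conversion by CYP3A4, NADPH-regenerated, 1 h RT; luminescence read as RLU. Ketoconazole as control.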

The target in assay [11] is Cytochrome P450 2C9 (Homo sapiens) (UniProt P11712). In words: Cytochrome P450 Family 2 Subfamily C Member 9 (CYP2C9) small molecule antagonists: luciferase reporter qHTS assay (AID 1671198). Note: nearly all actives have a fitted effect of over 50% in size. Note: potency is the fitted concentration of half-maximal effect. A digest of the protocol:
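CYP2C9 activity was measured with a P450-Glo proluciferin substrate. Enzyme–substrate mix was held with compound for 10 min at room temperature, then NADPH regeneration solution was added for 1 h at 37C. Luciferin product was read as luminescence.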

Assay [12] concerns the target Thyrotropin-releasing hormone receptor (Homo sapiens) (UniProt P34981). In words: qHTS assay to identify small molecule agonists of the thyrotropin-releasing hormone receptor (TRHR) signaling pathway (AID 1346891; calls by dose curve; note: series mostly up to about 58 µM). A digest of the protocol: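 Screening of agonists relied on calcium signalling in HEK293 cells expressing human TRHR: dye loading 2 h at 37 °C preceded compound addition and a 3-min fluorescence time course.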

Assay [13] has as its target Cytochrome P450 1A2 (Homo sapiens) (UniProt P05177). Briefly: Cytochrome P450 Family 1 Subfamily A Member 2 (CYP1A2) small molecule antagonists: luciferase reporter qHTS assay (AID 1671199). A digest of the protocol: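 Quantitative high-throughput format using the P450-Glo CYP1A2 system. Reaction initiated by NADPH regeneration solution, 1 h at room temperature, then stopped with detection reagent; luminescence measured 20 min later.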

For assay [14], the target named is Nuclear receptor subfamily 1 group I member 2 (Rattus norvegicus) (UniProt Q9R1A7). Briefly: Rat pregnane X receptor (rPXR) activation by small molecules, qHTS assay (AID 1346983). Note: potency is the fitted concentration of half-maximal effect; nearly all actives have a fitted effect of over 20% in size. The settings on record: rPXR luciferase reporter cells, One-Glo luminescence, 24 h; max activation: hits give high values. A digest of the protocol: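 Cell-based rPXR luciferase reporter assay, 2,000 cells per well, rested 5hr at 37 C before compound addition in DMSO, then 24 hr at 37 C. One-Glo reagent was added and luminescence read after 30 min at room temperature.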

Assay [15] deals with Nuclear receptor subfamily 1 group I member 2 (Homo sapiens) (UniProt O75469). In words: CYP3A4 induction through human pregnane X receptor (PXR) by small molecules, qHTS assay (AID 1346984). Note: potency is the fitted concentration of half-maximal effect; nearly all actives have a fitted effect of over 40% in size. A digest of the protocol: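 Human PXR activation is tracked via CYP3A4 promoter-luciferase in DPX-2 (HepG2) cells. Compounds treat cells for 24hr at 37C, and luminescence is read after One-Glo.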

For assay [16] the target is unchanged. Briefly: Human pregnane X receptor (PXR) activation by small molecules, qHTS assay (AID 1346985). Note: potency is the fitted concentration of half-maximal effect; nearly all actives have a fitted effect of over 40% in size. A digest of the protocol:
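DPX-2 cells (HepG2 co-transfected with a PXR response element and a CYP3A4-promoter luciferase construct) were seeded at 2,000 per well, rested 5 hr at 37C, then exposed to DMSO-dissolved compounds for 24 hr. Activation was read as luciferase luminescence.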

Values joined by “and” are separate entries in the source; they are usually repeats but may differ in a detail not shown here. Equal entries are not always repeated. Unmarked numbers belong to inactive results. Inconclusive results are not listed. Active and inactive are the calls of the source. Unless noted, calls come from the whole dose curve; as a rule, active = well fitted curve in the direction sought with a large enough effect in the repeat runs; inconclusive = weak or mixed curves; inactive = no such curve, though single readings can be large; an effect the other way counts as inactive or inconclusive.

Cytochrome P450 2D6 (Homo sapiens), sequence (P10635 whole entry, looked up): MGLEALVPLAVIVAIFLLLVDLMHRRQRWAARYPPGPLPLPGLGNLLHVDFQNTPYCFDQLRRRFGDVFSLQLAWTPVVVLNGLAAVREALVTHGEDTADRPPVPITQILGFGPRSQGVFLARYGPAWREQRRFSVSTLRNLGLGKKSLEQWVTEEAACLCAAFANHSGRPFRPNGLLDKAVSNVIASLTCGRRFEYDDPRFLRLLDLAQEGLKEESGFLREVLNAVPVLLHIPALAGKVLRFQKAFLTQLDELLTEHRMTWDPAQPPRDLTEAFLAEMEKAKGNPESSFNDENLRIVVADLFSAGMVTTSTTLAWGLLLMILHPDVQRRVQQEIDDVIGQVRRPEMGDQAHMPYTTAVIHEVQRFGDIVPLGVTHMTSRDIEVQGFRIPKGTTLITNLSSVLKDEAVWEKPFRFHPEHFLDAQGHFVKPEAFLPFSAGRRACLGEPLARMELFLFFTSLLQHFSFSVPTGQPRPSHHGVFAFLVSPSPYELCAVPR
Cytochrome P450 2C19 (Homo sapiens), sequence (P33261 whole entry, looked up): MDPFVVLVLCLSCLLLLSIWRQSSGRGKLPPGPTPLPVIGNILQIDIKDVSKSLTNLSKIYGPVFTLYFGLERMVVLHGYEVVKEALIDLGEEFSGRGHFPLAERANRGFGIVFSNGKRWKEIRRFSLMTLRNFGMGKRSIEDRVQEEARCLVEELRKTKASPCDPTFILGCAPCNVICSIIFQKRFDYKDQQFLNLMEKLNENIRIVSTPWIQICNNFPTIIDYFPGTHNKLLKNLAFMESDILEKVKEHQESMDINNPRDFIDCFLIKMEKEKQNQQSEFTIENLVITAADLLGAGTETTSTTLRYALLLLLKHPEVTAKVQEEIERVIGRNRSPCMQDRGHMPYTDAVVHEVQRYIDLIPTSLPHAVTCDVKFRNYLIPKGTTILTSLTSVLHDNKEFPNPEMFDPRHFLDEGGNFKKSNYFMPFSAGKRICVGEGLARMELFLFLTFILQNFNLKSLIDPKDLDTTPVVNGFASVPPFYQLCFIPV
Thyrotropin-releasing hormone receptor (Homo sapiens), sequence (P34981 whole entry, looked up): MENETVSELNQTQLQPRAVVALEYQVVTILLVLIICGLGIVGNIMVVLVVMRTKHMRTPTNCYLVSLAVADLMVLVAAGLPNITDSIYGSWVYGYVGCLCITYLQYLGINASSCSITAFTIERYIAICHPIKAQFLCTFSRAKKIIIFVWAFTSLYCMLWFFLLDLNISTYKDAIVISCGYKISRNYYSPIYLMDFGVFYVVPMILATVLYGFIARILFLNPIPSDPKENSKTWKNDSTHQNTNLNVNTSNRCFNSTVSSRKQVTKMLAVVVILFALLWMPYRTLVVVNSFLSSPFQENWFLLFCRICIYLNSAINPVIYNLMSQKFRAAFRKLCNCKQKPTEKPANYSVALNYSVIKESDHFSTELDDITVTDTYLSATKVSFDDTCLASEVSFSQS
Nuclear receptor subfamily 1 group I member 2 (Homo sapiens), sequence (O75469 whole entry, looked up): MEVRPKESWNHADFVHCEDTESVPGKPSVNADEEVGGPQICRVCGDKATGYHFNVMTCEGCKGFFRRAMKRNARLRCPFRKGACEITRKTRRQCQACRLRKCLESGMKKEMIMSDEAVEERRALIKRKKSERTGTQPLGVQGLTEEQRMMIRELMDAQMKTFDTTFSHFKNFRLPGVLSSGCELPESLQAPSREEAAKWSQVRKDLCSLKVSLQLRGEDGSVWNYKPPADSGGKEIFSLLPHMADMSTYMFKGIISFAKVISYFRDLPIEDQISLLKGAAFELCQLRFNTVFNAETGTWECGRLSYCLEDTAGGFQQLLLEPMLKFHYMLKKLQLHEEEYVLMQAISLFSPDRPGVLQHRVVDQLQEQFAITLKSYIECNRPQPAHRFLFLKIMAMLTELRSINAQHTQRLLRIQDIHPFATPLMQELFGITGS
Cytochrome P450 3A4 (Homo sapiens), sequence (P08684 whole entry, looked up): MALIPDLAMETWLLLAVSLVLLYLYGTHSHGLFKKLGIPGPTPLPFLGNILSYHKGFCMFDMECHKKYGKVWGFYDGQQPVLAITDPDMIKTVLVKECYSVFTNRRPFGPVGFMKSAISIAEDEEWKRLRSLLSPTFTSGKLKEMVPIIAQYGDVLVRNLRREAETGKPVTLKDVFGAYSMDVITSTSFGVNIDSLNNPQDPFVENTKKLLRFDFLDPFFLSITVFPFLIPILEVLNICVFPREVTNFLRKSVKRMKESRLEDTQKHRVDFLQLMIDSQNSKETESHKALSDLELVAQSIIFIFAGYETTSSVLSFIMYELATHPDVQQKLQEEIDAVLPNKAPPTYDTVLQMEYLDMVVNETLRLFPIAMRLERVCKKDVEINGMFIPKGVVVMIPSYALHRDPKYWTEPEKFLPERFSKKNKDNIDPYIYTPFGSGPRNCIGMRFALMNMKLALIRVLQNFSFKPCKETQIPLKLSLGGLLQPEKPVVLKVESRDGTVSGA
Cytochrome P450 2C9 (Homo sapiens), sequence (P11712 whole entry, looked up): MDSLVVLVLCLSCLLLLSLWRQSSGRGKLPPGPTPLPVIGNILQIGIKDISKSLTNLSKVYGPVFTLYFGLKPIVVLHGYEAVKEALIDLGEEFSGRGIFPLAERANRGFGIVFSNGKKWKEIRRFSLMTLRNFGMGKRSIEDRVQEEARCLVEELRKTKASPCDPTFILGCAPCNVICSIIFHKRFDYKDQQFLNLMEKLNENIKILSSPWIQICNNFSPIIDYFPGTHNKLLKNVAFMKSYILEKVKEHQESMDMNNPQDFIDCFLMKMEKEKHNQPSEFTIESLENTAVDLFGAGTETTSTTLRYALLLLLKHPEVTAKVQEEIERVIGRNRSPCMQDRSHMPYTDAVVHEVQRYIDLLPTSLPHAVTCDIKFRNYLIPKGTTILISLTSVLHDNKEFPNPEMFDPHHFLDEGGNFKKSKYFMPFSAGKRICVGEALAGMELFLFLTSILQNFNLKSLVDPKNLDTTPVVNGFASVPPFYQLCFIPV
Voltage-gated inwardly rectifying potassium channel KCNH2 (Homo sapiens), sequence (Q12809 whole entry, looked up): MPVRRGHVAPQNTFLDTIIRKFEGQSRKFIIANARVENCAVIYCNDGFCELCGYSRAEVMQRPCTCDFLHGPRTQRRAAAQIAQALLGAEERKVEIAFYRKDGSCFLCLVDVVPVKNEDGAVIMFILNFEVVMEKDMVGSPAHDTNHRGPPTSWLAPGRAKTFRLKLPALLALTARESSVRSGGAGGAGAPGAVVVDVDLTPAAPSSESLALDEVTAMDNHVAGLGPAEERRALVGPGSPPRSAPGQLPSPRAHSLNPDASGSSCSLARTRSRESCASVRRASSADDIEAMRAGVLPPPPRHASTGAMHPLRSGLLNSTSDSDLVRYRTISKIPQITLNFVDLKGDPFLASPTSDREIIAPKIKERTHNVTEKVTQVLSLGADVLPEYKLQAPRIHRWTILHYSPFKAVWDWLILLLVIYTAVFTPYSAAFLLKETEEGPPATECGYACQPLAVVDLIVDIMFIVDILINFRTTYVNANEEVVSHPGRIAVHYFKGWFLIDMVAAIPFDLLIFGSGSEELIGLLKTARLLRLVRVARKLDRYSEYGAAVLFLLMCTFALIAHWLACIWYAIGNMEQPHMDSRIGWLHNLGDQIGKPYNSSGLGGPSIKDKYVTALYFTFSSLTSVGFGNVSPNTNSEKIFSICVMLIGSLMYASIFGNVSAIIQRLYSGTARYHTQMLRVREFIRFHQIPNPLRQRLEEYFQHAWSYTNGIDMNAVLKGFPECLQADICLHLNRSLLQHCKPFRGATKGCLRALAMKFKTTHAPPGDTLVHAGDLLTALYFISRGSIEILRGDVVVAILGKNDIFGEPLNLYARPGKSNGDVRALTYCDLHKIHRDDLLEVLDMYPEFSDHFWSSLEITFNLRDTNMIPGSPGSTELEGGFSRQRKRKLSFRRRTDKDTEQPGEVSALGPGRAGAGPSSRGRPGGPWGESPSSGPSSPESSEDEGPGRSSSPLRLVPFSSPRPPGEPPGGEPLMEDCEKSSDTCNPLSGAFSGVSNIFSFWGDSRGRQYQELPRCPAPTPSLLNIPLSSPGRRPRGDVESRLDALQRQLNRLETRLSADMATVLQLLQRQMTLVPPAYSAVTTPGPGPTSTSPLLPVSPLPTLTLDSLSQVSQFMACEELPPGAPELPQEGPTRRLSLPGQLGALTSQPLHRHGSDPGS
Cytochrome P450 1A2 (Homo sapiens), sequence (P05177 whole entry, looked up): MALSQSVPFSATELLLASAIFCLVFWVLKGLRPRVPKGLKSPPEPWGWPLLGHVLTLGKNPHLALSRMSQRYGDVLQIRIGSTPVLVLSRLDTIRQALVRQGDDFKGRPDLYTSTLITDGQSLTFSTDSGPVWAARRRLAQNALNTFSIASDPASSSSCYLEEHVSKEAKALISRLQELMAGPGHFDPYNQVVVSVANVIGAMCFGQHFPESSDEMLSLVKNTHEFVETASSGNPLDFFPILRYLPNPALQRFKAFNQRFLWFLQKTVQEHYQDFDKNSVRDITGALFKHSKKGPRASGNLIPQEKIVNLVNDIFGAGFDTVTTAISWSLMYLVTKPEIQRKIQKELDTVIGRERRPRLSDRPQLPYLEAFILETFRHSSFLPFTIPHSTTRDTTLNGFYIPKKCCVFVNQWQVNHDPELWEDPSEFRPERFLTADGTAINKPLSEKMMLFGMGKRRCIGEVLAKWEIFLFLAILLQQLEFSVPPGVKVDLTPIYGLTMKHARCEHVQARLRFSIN
Nuclear receptor subfamily 1 group I member 2 (Rattus norvegicus), sequence (Q9R1A7 whole entry, looked up): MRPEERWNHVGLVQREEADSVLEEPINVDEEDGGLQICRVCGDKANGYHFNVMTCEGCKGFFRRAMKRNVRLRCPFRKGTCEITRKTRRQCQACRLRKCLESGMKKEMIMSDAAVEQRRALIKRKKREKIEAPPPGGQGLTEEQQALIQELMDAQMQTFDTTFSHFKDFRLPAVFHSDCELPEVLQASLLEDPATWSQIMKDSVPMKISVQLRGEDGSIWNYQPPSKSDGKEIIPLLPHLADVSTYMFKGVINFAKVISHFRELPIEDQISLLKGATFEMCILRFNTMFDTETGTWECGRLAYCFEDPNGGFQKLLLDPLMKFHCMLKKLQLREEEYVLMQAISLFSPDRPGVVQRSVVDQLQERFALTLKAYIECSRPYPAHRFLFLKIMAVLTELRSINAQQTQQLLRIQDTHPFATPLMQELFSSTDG

`COC(=O)CC(=O)C(C)(C)C`: the Potency result in assay [1], in [2], in assay [3], in [5], in assay [6] and in assay [7] was “inactive” throughout. For the same compound, the Potency result in assay [8], in [9] and in assay [10] was “inactive” in each case. In assay [4], the outcome was inactive.

In the case of `CCC(C)(C)C1CCC(O)CC1` (configuration not stated), the Potency entry in assay [1], in assay [2], in [3], in assay [5], in [6] and in [7] was “inactive” throughout. For the same compound, the Potency result in assay [8], in [11] and in assay [10] was “inactive” in each case. The outcome in assay [4] was inactive.

For the compound `N#C/C(=C1/SC[C@@H](c2ccc(Cl)cc2Cl)S1)n1ccnc1`, the Potency result in assay [12], in [2], in [5] and in assay [6] was “inactive” each time. The result in assay [4] was inactive. For the same compound, the Potency in assay [7] is 0.219 µM (active); in assay [8], 0.389 µM (active); in assay [11], 0.389 µM (active); in assay [13], 0.288 µM (active); in assay [9], 3.01 µM (active).

As to `O=C1NCCN1`, the Potency entry in assay [1], in assay [2], in assay [3], in assay [5], in [6] and in [11] was “inactive” throughout. Further, the Potency entry in assay [9] and in assay [10] was “inactive” throughout. The compound was called inactive in [4]. For the same compound, the Potency is 21.5 µM (active) in assay [7] and 34.1 µM (active) in assay [8].

Regarding `CCOC(=O)N1CCC(n2c(=O)[nH]c3cc(Cl)ccc32)CC1`, the Potency entry in [12], in assay [6], in assay [7], in [9] and in [10] was “inactive” throughout. Further, the Potency in assay [8] and in assay [11] was 9.77 µM (active) in each case.

Turning to `C/C=C/C=C/CCCCCCCO`, the Potency result in [12] and in assay [2] was “inactive” each time. The outcome in assay [4] was inactive. The Potency in assay [6] was 61.1 µM (active); in [8] it was 25.2 µM (active); in [11], 7.1 µM (active); in assay [10] it was 15.9 µM (active).

In the case of `COCc1c(C(C)C)nc(C(C)C)c(/C=C/[C@@H](O)C[C@@H](O)CC(=O)O)c1-c1ccc(F)cc1`, the Potency entry in assay [1], in assay [7], in assay [8] and in [9] was “inactive” throughout. The Potency is 2.11 µM (active) and 958 nM (active) in [2]; 15 µM (active) and 10.8 µM (active) in assay [6]; 11.2 µM (active) in assay [14]; 3.16 µM (active) in [15]; 3.55 µM (active) in assay [16]; 35.2 µM (active) in assay [11]. Besides, the Potency in assay [13] was 30.9 µM (active). Further, the call in [4] was inactive.

`CCCc1c(OCCCOc2ccc(OCC(=O)O)cc2)ccc(C(C)=O)c1O`: the Potency entry in assay [1], in assay [2], in [5], in assay [7], in assay [9] and in [10] was “inactive” in each case. Moreover, in assay [11], the Potency was 8.94 µM (active).

With `CCCC1C(CC)=CC(CC)=CN1c1ccccc1` (configuration not stated), the Potency entry in assay [1], in assay [2] and in assay [3] was “inactive” throughout. In [4], the compound was called inactive. Moreover, the Potency is 24.3 µM (active) in assay [6]; 20 µM (active) in [7]; 2 µM (active) in [8]; 17.8 µM (active) in [11]; 11.2 µM (active) in assay [13].

On to `NC(=O)Nc1ccc(Cl)cc1`, for which the Potency entry in assay [1], in assay [3], in assay [5], in [6], in [7] and in assay [9] was “inactive” in each case. For the same compound, in assay [4], the call was inactive. Besides, the Potency in [8] was 79.3 µM (active); in assay [13] it was 31.6 µM (active).

For the origin of these results see PubChem BioAssay (Tox21).
